# Test results reported in ChEMBL document CHEMBL3988442, “University of Dundee, Small-Polar-MMV Screening Library” (2021).
# Among all 69,000 compounds or so, about 1,000 (1.4%) showed an effect of 50% or more. This is one part of a sample in which strong results are shown more often than they occur.
# System: Leishmania donovani
# Test: Leishmania intramacrophage assay
# Assay type: functional, organism-based
# Design: scale not given: in the data most compounds retested in dose-response had high values
structure (smiles),measurement,setting,value
CS(=O)(=O)N1C[C@H]2N(c3ncccn3)CCC[C@@]2(C(=O)NCC2CC2)C1,Percent Effect,"30.3 µM, […]",51.67%
CCc1cc(N2CCC(NCCc3ccc(C)o3)CC2)nc(C)n1,Percent Effect,"30.3 µM, […]",9.521%
c1ccc(OCCCNCc2cccs2)nc1,Percent Effect,"30.3 µM, […]",58.66%
CCCOCCn1ncc(N2CCc3ccccc3C2)cc1=O,Percent Effect,"30.3 µM, […]",-24.62%
Cc1ccccc1C(Nc1ncnc2c1CCNC2)c1ccccc1 (stereo not drawn),Percent Effect,"30.3 µM, […]",61.26%
CCNC(=O)[C@@H]1C[C@@H](N)CN1Cc1ccc(Sc2ccc(C)cc2)o1,Percent Effect,"30.3 µM, […]",97.85%
O=S(=O)(c1ccccc1)N1CCC2(CCCN2Cc2ccccc2Cl)C1 (stereo not drawn),Percent Effect,"30.3 µM, […]",52.23%
COc1ccccc1Nc1nc2c(C)nn(C)c2c(=O)n1C,Percent Effect,"30.3 µM, […]",-67.83%
CC(C)(C)OC(=O)N[C@@H]1C[C@@H](O)CN(C(=O)c2cccc(F)c2)C[C@H]1O,Percent Effect,"30.3 µM, […]",29.87%
COc1ccccc1N1CC(NC(=O)Cn2cc(C(C)C)nn2)CC1=O (stereo not drawn),Percent Effect,"30.3 µM, […]",-4.218%
O=C(Nc1cc(C(F)(F)F)c[nH]c1=O)C1CCCO1 (stereo not drawn),Percent Effect,"30.3 µM, […]",65.61%
CN(C)C(=O)CC1CC2(CCN(CC3CC3)CC2)Oc2ccccc21.O=C(O)C(F)(F)F (stereo not drawn),Percent Effect,"30.3 µM, […]",9.368%
CCc1c(C)sc2c1c(N)nc(=O)n2CCN(C)C,Percent Effect,"30.3 µM, […]",-18.16%
Nc1nccnc1C(=O)N(Cc1ccccc1O)CC1CCCO1 (stereo not drawn),Percent Effect,"30.3 µM, […]",-0.1848%
Cc1cnc(C)c(N2CCCC(C/C=C/c3ccccc3)(C(=O)O)C2)n1 (stereo not drawn),Percent Effect,"30.3 µM, […]",12.4%
Cc1cc2nc(C(C)C)cc(N3CCC(Oc4ncccn4)CC3)n2n1,Percent Effect,"30.3 µM, […]",83.06%
CCCC(C#N)NC(=O)Cc1csc(CC)n1 (stereo not drawn),Percent Effect,"30.3 µM, […]",15.43%
Cc1ccccc1C(=O)N1CC[C@H](O)[C@@H](N2CCOCC2)CC1,Percent Effect,"30.3 µM, […]",5.268%
CCCN(CCOC)C(=O)c1cc(Cn2c(C)nc3ccccc32)[nH]n1,Percent Effect,"30.3 µM, […]",37.64%
CN(C)CCn1cc(NC(=O)NC(C)(C)c2nccs2)cn1,Percent Effect,"30.3 µM, […]",7.741%
OC(CNc1nc(C2CCCC2)nc2c1CCNCC2)C(F)(F)F (stereo not drawn),Percent Effect,"30.3 µM, […]",100.7%
O=C(Nc1cccc(OCC(F)F)n1)c1ccncc1F,Percent Effect,"30.3 µM, […]",29.54%
CCN(C)Cc1nc(-c2ccccc2NS(C)(=O)=O)oc1C,Percent Effect,"30.3 µM, […]",2.546%
COCCN1CCCCC12CC(=O)N(c1ccccc1OC)C2.O=C(O)C(F)(F)F (stereo not drawn),Percent Effect,"30.3 µM, […]",20.15%
CSc1nc2cc(C)n(CC(=O)N3CCCC3)c2c(=O)n1CC(C)C,Percent Effect,"30.3 µM, […]",6.672%
Cc1cc(=O)[nH]c(-n2nc(C)c(CCC(=O)Nc3nc(C)cs3)c2C)n1,Percent Effect,"30.3 µM, […]",59.04%
CNC(=O)c1ccnc(N2CCCC(COc3cccc(C)c3)C2)c1 (stereo not drawn),Percent Effect,"30.3 µM, […]",30.74%
CO[C@H]1[C@@H]2CC[C@H]1CN(c1nc(C)nc3ccsc13)C2,Percent Effect,"30.3 µM, […]",34.92%
CC(=O)N1C[C@H]2C3(CCN(S(C)(=O)=O)CC3)CC[C@@]2(C(=O)N(C)C)C1,Percent Effect,"30.3 µM, […]",-12.02%
Cc1cnc(N2CC[C@@H]3O[C@@H](COCC(=O)N(C)C)CC[C@@H]32)nc1.O=C(O)C(F)(F)F,Percent Effect,"30.3 µM, […]",58.41%
CCNC(=O)NC(C)c1nc(-c2ccc(Br)cc2)no1 (stereo not drawn),Percent Effect,"30.3 µM, […]",26.95%
CC(C)Oc1ncccc1CNC(=O)NC(C)c1cccs1 (stereo not drawn),Percent Effect,"30.3 µM, […]",19.58%
Cc1nc(N2C[C@@H](CN3CCCN(C)CC3)[C@@H](CO)C2)c2ccsc2n1,Percent Effect,"30.3 µM, […]",-13.66%
CCC(CNC(=O)c1nc(=O)[nH][nH]1)Oc1cccc(C(F)(F)F)c1 (stereo not drawn),Percent Effect,"30.3 µM, […]",11.69%
CC(NC(=O)c1ccnn1C)c1ccc(OCC2CC2)c(F)c1 (stereo not drawn),Percent Effect,"30.3 µM, […]",27.82%
NC(=O)C1CCN(S(=O)(=O)c2cnn(-c3ccccc3)c2)C1 (stereo not drawn),Percent Effect,"30.3 µM, […]",30.89%
Cc1oncc1C(=O)N1CCC2(CCN(Cc3ccccn3)C2=O)C1 (stereo not drawn),Percent Effect,"30 µM, 30.03 µM",-19.39%
Cn1cc(CN2CCC(F)(F)C3(CCN(c4cccnc4)C3)C2)cn1.O=C(O)C(F)(F)F.O=C(O)C(F)(F)F (stereo not drawn),Percent Effect,"30.3 µM, […]",0.6501%
CN(C(=O)CCc1nc(C2CC2)no1)c1cc(C#N)c2ccccc2n1,Percent Effect,"30.3 µM, […]",-8.685%
Cc1nc(C(C)Nc2ncnc3c2CCNCC3)c(C)s1 (stereo not drawn),Percent Effect,"30.3 µM, […]",9.224%
CCn1ncc(-c2cc(C(F)(F)F)nc(N3CCC(N)CC3)n2)c1C,Percent Effect,"30.3 µM, […]",100.6%
O=C1CCCc2[nH]c(=O)c(C(=O)N3CCc4ccccc4C3)cc21,Percent Effect,"30.3 µM, […]",0.8668%
CN(C)c1ccc(CC(=O)N[C@@H]2CCNC[C@H]2O)cc1,Percent Effect,"30 µM, 30.03 µM",-29.81%
Cc1noc(C)c1CN1CCOCC12CCN(c1cnccn1)CC2.O=C(O)C(F)(F)F,Percent Effect,"30.3 µM, […]",60.72%
O=C(O)C(F)(F)F.O=C([C@H]1COC[C@H]2CN(CC3CCCC3)C[C@H]21)N1CCOCC1,Percent Effect,"30.3 µM, […]",14.74%
Cc1csc(N2CCN(Cc3cnc(C)s3)CC2C)n1 (stereo not drawn),Percent Effect,"30 µM, 30.03 µM",50.44%
COc1cccc(CN2CCCC3(CCN(C(=O)[C@H]4CCCO4)C3)C2)c1 (stereo partly drawn),Percent Effect,"30 µM, 30.03 µM",29.96%
COCCNC(=O)c1c(-n2cnnn2)sc2c1CCCC2,Percent Effect,"30.3 µM, […]",53.45%
CCC(C)Oc1ccc(CNCCNS(C)(=O)=O)cc1Cl (stereo not drawn),Percent Effect,"30.3 µM, […]",32.76%
Cc1ncc(C)c(N2CCCC(CO)(Cc3cccc(Cl)c3)C2)n1 (stereo not drawn),Percent Effect,"30 µM, 30.03 µM",20.29%
CCn1c(N)nc2cc(C(=O)NCCc3ccncc3)cnc21,Percent Effect,"30.3 µM, […]",62.87%
NCCc1nc(N(Cc2nccs2)C2CC2)c2ccccc2n1,Percent Effect,"30.3 µM, […]",-16.71%
O=C(Nc1cccc(N2CCN(CC3CC3)CC2)c1)C1CCCO1 (stereo not drawn),Percent Effect,"30.3 µM, […]",25.21%
